Hits are enriched below; roughly 1.1% of the tested compounds scored in any of these assays.
USP7 inh: blocks human USP7 ubiquitin-rhodamine cleavage; AID 1645854; inhibition, % at 20 µM; Q93009; purified USP7, Ub-rhodamine cleavage fluorescence; 47,000 tested, 0.3% active
OTUD3 block: human OTUD3 deubiquitinase inhibition. Q5T2D3. purified OTUD3, Ub-rhodamine fluorescence, 2 h. inhibition, % at 25 µM. 47,000 tested, 0.7% active
UCHL1 block: human UCHL1 deubiquitinase inhibition; P09936; purified UCHL1, Ub-rhodamine cleavage fluorescence; inhibition, % at 20 µM; 47,000 tested, 0.2% active
Target sequence (P09936 whole entry, looked up): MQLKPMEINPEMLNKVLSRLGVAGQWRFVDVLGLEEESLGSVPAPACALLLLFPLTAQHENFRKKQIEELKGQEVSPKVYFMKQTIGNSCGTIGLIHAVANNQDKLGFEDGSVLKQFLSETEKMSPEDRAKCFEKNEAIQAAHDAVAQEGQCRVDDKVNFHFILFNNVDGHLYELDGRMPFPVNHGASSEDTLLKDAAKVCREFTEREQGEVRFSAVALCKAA
* hit, by the source's call. No stated cut-off is given here; in the data, active means inhibition above about 30%; inactive means the rest.

SMILES	USP7 inh	OTUD3 block	UCHL1 block
Cc1nc(C2(NC(=O)Nc3cccc(Cl)c3)CCCC2)no1	1.1	2.1	1.8
CCCCCCCC/C=C\CCCCCCCc1cc(O)cc(O)c1C(=O)O	4.1	6.4	0.4
COc1cc(C)c2c(=O)c3c(oc2c1)C(=O)c1c(O)c(OC)cc(O)c1C3=O	-63.4	33.0*	11.0
CN(C)c1ncc(-c2ccccn2)c(-c2ccc(CNC(=O)CC3C=CCC3)cc2)n1 (stereo not given)	-3.7	8.0	1.6
c1ccc(CCCNc2nc(-c3cccs3)nc3ccccc23)cc1	9.4	-1.0	4.4
Cc1cc(C)c(NC(=O)COC(=O)C(c2ccccc2)c2ccccc2)c(C)c1	8.0	13.4	2.1
CC(C)(C)c1cc(C(=O)N2CCOCC2c2ccn[nH]2)n[nH]1 (stereo not given)	0.1	-14.1	-7.0
COc1ccc([N+](=O)[O-])cc1NC(=O)COC(=O)c1ccc2[nH]c3c(c2c1)CCCC3	12.2	61.8*	11.2
CNc1nc2c(c(=O)n1C)CCN(S(=O)(=O)c1ccccc1OC)C2	3.8	12.9	2.4
CCOc1cccc(-c2noc(-c3nn(-c4cccc(C)c4)ccc3=O)n2)c1	-1.5	0.1	7.9
Cc1cc(=O)oc2c1c(C)nn2-c1cc(Cl)ccc1[N+](=O)[O-]	-39.9	-9.6	-1.1
CC1=CN2C(=N)/C(=C/c3cn(Cc4ccc(Cl)cc4)c4ccccc34)C(=O)N=C2S1	-136.8	-188.5	-37.8
CCCCCCCCCc1cc(OC(=O)c2c(CCCCCCCCC)cc(O)cc2O[C@@H]2O[C@H](CO)[C@@H](O)[C@H](O)[C@H]2O)cc(O)c1C(=O)O	100.4*	101.2*	84.4*
C[C@H]1[C@H]2CC[C@H]3[C@@H]4CC=C5C[C@@H](N(C)C)CC[C@]5(C)[C@H]4C[C@@H](O)[C@]23CN1C	3.3	14.6	0.3
N#Cc1cccc(NC(=O)Cn2cccc(-c3nc(-c4ccccc4)no3)c2=O)c1	-21.8	-93.7	-28.7
Cc1cc2cc(CN(CCN3CCOCC3)C(=O)NC3CCCCC3)c(=O)[nH]c2cc1C	-6.7	-9.5	-4.9
CC(=O)c1ccc(NC(=O)CCS(=O)(=O)c2ccc3c(c2)SC(C)C(=O)N3)cc1 (stereo not given)	-13.2	-1.7	-0.9
O=C(OCC(=O)N1CCCCCC1)c1c2c(nc3ccccc13)CCCC2	-6.1	-25.4	-5.9
O=C(CC1(O)C(=O)N(Cc2cccc3ccccc23)c2ccccc21)c1ccc2ccccc2c1 (stereo not given)	5.8	2.8	3.8
COc1cccc(N(C(=O)C2CCCC2)c2nc3ccccc3s2)c1	-2.1	-4.6	1.9
CN1CCCN(C(=O)c2cccc(F)c2)c2nc3ccccc3nc21	-0.1	-2.8	5.1
N=C1C(c2nc3ccccc3s2)=C(O)CN1Cc1ccc(F)cc1	3.3	-1.2	-2.6
O=C(c1cc(Cl)ccc1Cl)N1CCN(c2ccc3nnc(-c4ccco4)n3n2)CC1	4.2	7.8	3.6
CC(C(=O)NCc1ccccn1)n1cccc1C(=O)c1ccccc1 (stereo not given)	-2.1	4.7	1.5
CC(C)=CCc1cccc2c(C3=C(O)C(=O)C(c4c[nH]c5c(CC=C(C)C)cccc45)=C(O)C3=O)c[nH]c12	6.9	30.8*	0.1
SMILES	USP7 inh	OTUD3 block	UCHL1 block
COc1ccc(-c2noc(-c3c(O)c4cnn(Cc5ccccc5)c4[nH]c3=O)n2)cc1	-0.4	-10.5	-2.1
COc1ccc(C)cc1NC(=O)CN1C(=O)C2CCCC2=Nc2ccccc21 (stereo not given)	8.3	34.6*	3.2
O=C1C(O)=C(c2ccc(O)cc2)C(=O)C(O)=C1c1ccccc1	-65.7	32.6*	-0.1
Cc1cc(N2CCN(c3ncccn3)CC2)nc2ccc(NC(=O)Cn3nc([N+](=O)[O-])c(Br)c3C)cc12	9.8	44.1*	6.9
CC1CCc2cc(F)ccc2N1C(=O)/C=C/c1ccc2c(c1)OCO2 (stereo not given)	7.5	3.6	3.3
COc1ccc(/C=C/C(=O)N2c3ccc(F)cc3CCC2C)cc1 (stereo not given)	0.9	-2.8	1.9
Cc1cc(NC(=O)Cn2c(=O)n(CC3CCC(C(=O)NCCc4ccccc4)CC3)c(=O)c3ccccc32)n[nH]1 (stereo not given)	13.8	36.1*	0.6
Cc1nc(C2COCCN2C(=O)c2cc(C(C)(C)C)[nH]n2)cc(=O)[nH]1 (stereo not given)	-0.8	-8.7	37.3*
COc1ccc(CNC(=O)c2c3c(nc4ccccc24)CCCCC3)cc1	-20.5	-13.6	-1.8
COc1ccc2cc(-c3nc4sc(C(=O)Nc5ccccc5OC)c(C)c4c(=O)[nH]3)c(=O)oc2c1	-54.7	-4.6	-64.8
Cc1ccc(C)c(S(=O)(=O)N2CCN(c3ccc4nnc(-c5ccco5)n4n3)CC2)c1	37.4*	23.1	45.0*
CCc1ccc(NC(=O)Cc2nnc3cc(-c4nc(C)no4)ccn23)cc1	44.4*	15.0	0.5
N=C1/C(=C/c2cn(Cc3ccccc3F)c3ccccc23)C(=O)N=C2SC(C(F)(F)F)=NN12	40.9*	-123.2	6.3
Cc1ccc(CC2CCCN(S(=O)(=O)c3cccnc3)C2)cn1 (stereo not given)	5.6	7.0	0.7
C=C1C=C(CCC(=O)O)C(=O)OC1/C=C/C=C/C (stereo not given)	78.4*	96.5*	81.1*
Cc1cc(O)cc2c1C(=O)c1c(O)ccc(O)c1C2=O	-46.6	-97.5	-20.7
CC(C)(NC(=O)C1CCCCC1)c1nc2c(c(C(N)=O)n1)OCCO2	81.0*	3.8	-0.8
Cc1ccc(NC(=O)Cc2nnc3cc(-c4nc(C)no4)ccn23)cc1	38.7*	30.1*	5.9
Cn1nc(-c2ccccc2F)c2cc(C(=O)NCCc3ccc(S(N)(=O)=O)cc3)sc21	8.1	0.8	5.0
CCCCCCCc1cc(O)cc(OC(=O)c2c(CCCCCCC)cc(O)cc2O[C@H]2O[C@H](C(O)CO)[C@@H](O)[C@@H]2O)c1 (stereo not given in full)	-3.8	0.0	14.8
CCOc1ccccc1NC(=O)COC(=O)C(c1ccccc1)c1ccccc1	14.4	33.7*	7.3
O=S(c1ccc2ccccc2c1)c1cnns1 (stereo not given)	-2.9	34.4*	2.2
C[C@@H](NC(=O)c1ccc2c(c1)OCO2)c1nc2cc(-c3ccccc3F)ncn2n1	0.9	10.6	-0.1
Cc1cccc(NC(=O)c2ccc(N3CCCC3)nn2)c1	1.1	-0.1	-0.1
CC(=O)O[C@@H](C/C=C(\C)C(=O)O)[C@@H](C)[C@H]1C[C@H](OC(C)=O)[C@@]2(C)C3=CC[C@H]4C(C)(C)[C@H](O)CC[C@]4(C)C3=CC[C@]12C	14.3	17.0	2.9
SMILES	USP7 inh	OTUD3 block	UCHL1 block
Cc1cccc(NC(=O)CN2C(=O)CC(c3ccccc3)=Nc3ccccc32)c1C	3.2	9.3	-1.1
Cc1ccc(-n2nc(C(=O)Nc3ccc(C)cn3)c3ncn(C)c(=O)c32)cc1	30.0	35.8*	13.8
Cc1c(N2CCC(C(=O)NCC3CCCO3)CC2)c(=O)n(C)c(=O)n1-c1ccccc1 (stereo not given)	-0.7	-8.0	-4.4
O=C(c1cccnc1)N1CCCC(c2[nH]nc3nccnc23)C1 (stereo not given)	0.0	-5.6	-3.6
CC(=O)c1ccc(NC(=O)CSc2nc(-c3ccccc3)nc3c2COC(C)(C)C3)cc1	10.3	30.5*	2.4
Cn1nc(C2CCN(C(=O)c3cccc(F)c3)CC2)c2nccnc21	0.0	-14.2	-4.0
Cc1ccc(-n2ccn3cc(-c4ccc(Br)cc4)nc3c2=O)c(C)c1	3.5	-10.3	-0.8
CC(C)CC[C@H]1O[C@@H](CC(=O)O)Cc2cc3c(c(O)c21)C(=O)c1sc(=O)n(C)c1C3=O	-63.3	69.7*	24.7

Bioassay records (PubChem BioAssay)
